PubChem BioAssay (EPA / NIEHS)
Active and inactive are the calls of the source. The calls were made as follows: active = hit-call score of the fitted dose curve at least 0.9, where 1 is the maximum; inactive = score below 0.9.

Key:
Conditions in all cases: mRNA level, 48 h; actives raise or lower the signal
[1] = read-out: Insulin-like growth factor-binding protein 1 (IGFBP1), IGFBP1 (gene 3484); test: LTEA_HepaRG_IGFBP1: Life Technologies and Expression Analysis (LTEA) Assay for Insulin-like growth factor-binding protein 1 (IGFBP1) using HepaRG (AID 2283508)
In short: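 HepaRG, 48 h, 8 conc. (max 100 uM, half-log), duplicates, 0.5% DMSO. Readout: TaqMan qRT-PCR, ACTB/GAPDH/POLR2A normalisation. Fit: bidirectional vs DMSO.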

[2] = read-out: Interleukin 6 (IL6), IL6 (gene 3569); test: LTEA_HepaRG_IL6: Life Technologies and Expression Analysis (LTEA) Assay for Interleukin 6 (IL6) using HepaRG (AID 2283509)
In short: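 HepaRG cells exposed in duplicate for 48 h to eight half-log concentrations, top 100 uM, in 0.5% DMSO serum-free induction medium. mRNA measured by qRT-PCR, normalized to ACTB, GAPDH and POLR2A. Bidirectional fit versus DMSO.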

[3] = read-out: Interleukin 6 Receptor (IL6R), IL6R (gene 3570); test: LTEA_HepaRG_IL6R: Life Technologies and Expression Analysis (LTEA) Assay for Interleukin 6 Receptor (IL6R) using HepaRG (AID 2283510);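 as to AC50: TaqMan qRT-PCR signal normalized to ACTB GAPDH and POLR2A housekeeping genes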
In short: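 Differentiated HepaRG cells, plated 48 h, then exposed in duplicate for 48 h in serum-free induction medium to 8 half-log concentrations (top 100 uM, 0.5% DMSO). IL6R mRNA measured by TaqMan qRT-PCR, normalized to ACTB/GAPDH/POLR2A; bidirectional fit vs DMSO.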

[4] = read-out: Potassium channel subfamily K member 1 (KCNK1), KCNK1 (gene 3775); test: LTEA_HepaRG_KCNK1: Life Technologies and Expression Analysis (LTEA) Assay for Potassium channel subfamily K member 1 (KCNK1) using HepaRG (AID 2283511)
In short: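 Differentiated HepaRG cells, 48 h exposure in serum-free induction medium with 0.5% DMSO; 8 concentrations, half-log from 100 uM, duplicate. KCNK1 mRNA by qRT-PCR, normalized to ACTB, GAPDH, POLR2A; bidirectional fit vs DMSO.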

[5] = read-out: Keratin 19 (KRT19), KRT19 (gene 3880); test: LTEA_HepaRG_KRT19: Life Technologies and Expression Analysis (LTEA) Assay for Keratin 19 (KRT19) using HepaRG (AID 2283512)
In short: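 Readout is qRT-PCR of KRT19 mRNA, normalized to ACTB, GAPDH and POLR2A, from HepaRG cells treated 48 h with eight-point half-log dilutions topping at 100 uM. Activity in either direction is scored relative to 0.5% DMSO vehicle.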

[6] = read-out: JUN Transcription Factor, JUN (gene 3725); test: LTEA_HepaRG_JUN: Life Technologies and Expression Analysis (LTEA) Assay for JUN Transcription Factor using HepaRG (AID 2283513)
In short: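 HepaRG cells, 48 h post-plating, exposed 48 h in serum-free induction medium to 8-point half-log series (top 100 uM, 0.5% DMSO), duplicate; mRNA by qRT-PCR (TaqMan, Fluidigm), normalized to ACTB/GAPDH/POLR2A; bidirectional fit vs DMSO.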

[7] = read-out: Lipase C (LIPC), LIPC (gene 3990); test: LTEA_HepaRG_LIPC: Life Technologies and Expression Analysis (LTEA) Assay for Lipase C (LIPC) using HepaRG (AID 2283514)
In short: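 HepaRG cells, 48 h after plating, treated in duplicate for 48 h in serum-free induction medium over 8 half-log concentrations from 100 uM, 0.5% DMSO. LIPC mRNA by TaqMan qRT-PCR normalized to ACTB/GAPDH/POLR2A; bidirectional fit versus DMSO.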

[8] = read-out: Lipoprotein lipase (LPL), LPL (gene 4023); test: LTEA_HepaRG_LPL: Life Technologies and Expression Analysis (LTEA) Assay for Lipoprotein lipase (LPL) using HepaRG (AID 2283515)
In short: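 Differentiated HepaRG cells, plated 48 h, then exposed 48 h in serum-free induction medium to 8 concentrations (top 100 uM, half-log steps) in 0.5% DMSO, duplicate. LPL mRNA measured by qRT-PCR, normalized to ACTB, GAPDH and POLR2A.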

[9] = read-out: matrix metalloproteinase-10 (MMP10), MMP10 (gene 4319); test: LTEA_HepaRG_MMP10: Life Technologies and Expression Analysis (LTEA) Assay for matrix metalloproteinase-10 (MMP10) using HepaRG (AID 2283517)
In short: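 Differentiated HepaRG cells in serum-free induction medium exposed 48 h in duplicate to 8-point half-log series up to 100 uM in 0.5% DMSO. mRNA quantified by qRT-PCR, normalised to ACTB, GAPDH, POLR2A; bidirectional fit versus DMSO.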

MYC, MYC (gene 4609) = test: LTEA_HepaRG_MYC: Life Technologies and Expression Analysis (LTEA) Assay for MYC using HepaRG (AID 2283518)
In short: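 Expression changes were scored by TaqMan qRT-PCR with ACTB, GAPDH and POLR2A normalization. Cultures in serum-free induction medium received duplicate 8-point concentration series, highest 100 uM, for 48 h; DMSO (0.5%) served as baseline.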

[10] = read-out: matrix metalloproteinase-3 (MMP3), MMP3 (gene 4314); test: LTEA_HepaRG_MMP3: Life Technologies and Expression Analysis (LTEA) Assay for matrix metalloproteinase-3 (MMP3) using HepaRG (AID 2283519)
In short: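 HepaRG cells (~100,000/well) in serum-free induction medium were dosed in duplicate for 48 h with an 8-point half-log series from 100 uM, 0.5% DMSO. MMP3 mRNA was quantified by Fluidigm TaqMan qRT-PCR, normalized to three housekeeping genes.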

[11] = read-out: Paternally Expressed 10 (PEG10), PEG10 (gene 23089); test: LTEA_HepaRG_PEG10: Life Technologies and Expression Analysis (LTEA) Assay for Paternally Expressed 10 (PEG10) using HepaRG (AID 2283520)
In short: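 Differentiated HepaRG cells exposed 48 h in serum-free induction medium to eight half-log concentrations topping at 100 uM, 0.5% DMSO, in duplicate. PEG10 mRNA quantified by TaqMan qRT-PCR, normalized to ACTB, GAPDH and POLR2A; bidirectional fit versus DMSO.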

[12] = read-out: Nuclear factor NF-kappa-B p105 subunit (Homo sapiens) (UniProt P19838); test: LTEA_HepaRG_NFKB1: Life Technologies and Expression Analysis (LTEA) Assay for Nuclear Factor Kappa B Subunit 1 (NFKB1) using HepaRG (AID 2283521)
In short: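 HepaRG, 48 h exposure; 8-pt half-log series from 100 uM in 0.5% DMSO; duplicates. Readout: NFKB1 mRNA by qRT-PCR (Fluidigm arrays), housekeeping-normalized. Gain/loss fit vs DMSO baseline.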

[13] = read-out: Protein phosphatase 2A (PPP2R4), PTPA (gene 5524); test: LTEA_HepaRG_PPP2R4: Life Technologies and Expression Analysis (LTEA) Assay for Protein phosphatase 2A (PPP2R4) using HepaRG (AID 2283522)
In short: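 Differentiated human HepaRG cells in serum-free induction medium were exposed 48 h to 8 concentrations (top 100 µM, half-log steps, duplicate) in 0.5% DMSO. PPP2R4 mRNA was measured by TaqMan qRT-PCR, normalised to ACTB, GAPDH and POLR2A, and fitted bidirectionally versus DMSO.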

[14] = read-out: Phosphatase and tensin (PTEN), PTEN (gene 5728); test: LTEA_HepaRG_PTEN: Life Technologies and Expression Analysis (LTEA) Assay for Phosphatase and tensin (PTEN) using HepaRG (AID 2283523)
In short: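 HepaRG cells, 48 h after plating, exposed in duplicate for 48 h in serum-free induction medium to 8 half-log concentrations up to 100 uM (0.5% DMSO). PTEN mRNA by qRT-PCR, normalized to ACTB, GAPDH, POLR2A; bidirectional fit versus DMSO.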

[15] = read-out: solute carrier (SLC22A1), SLC22A1 (gene 6580); test: LTEA_HepaRG_SLC22A1: Life Technologies and Expression Analysis (LTEA) Assay for solute carrier (SLC22A1) using HepaRG (AID 2283524)
In short: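 Differentiated human HepaRG cells in serum-free induction medium, exposed 48 h in duplicate to 8-point half-log series from 100 µM top in 0.5% DMSO. SLC22A1 mRNA by TaqMan qRT-PCR normalized to ACTB, GAPDH, POLR2A; bidirectional fit versus DMSO.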

[16] = read-out: Pyruvate Dehydrogenase Kinase 4 (PDK4), PDK4 (gene 5166); test: LTEA_HepaRG_PDK4: Life Technologies and Expression Analysis (LTEA) Assay for Pyruvate Dehydrogenase Kinase 4 (PDK4) using HepaRG (AID 2283525)
In short: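 HepaRG cells plated 48 h, then switched to serum-free induction medium and exposed in duplicate for 48 h to 8 half-log concentrations from 100 uM in 0.5% DMSO. PDK4 mRNA measured by qRT-PCR, normalized to ACTB, GAPDH and POLR2A; bidirectional fit versus DMSO.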

[17] = read-out: NAD(P)H dehydrogenase [quinone] 1 (NQO1), NQO1 (gene 1728); test: LTEA_HepaRG_NQO1: Life Technologies and Expression Analysis (LTEA) Assay for NAD(P)H dehydrogenase [quinone] 1 (NQO1) using HepaRG (AID 2283526)
In short: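 Differentiated human HepaRG cells in serum-free induction medium, dosed in duplicate for 48 h at 8 half-log concentrations up to 100 uM in 0.5% DMSO. NQO1 mRNA by qRT-PCR normalized to ACTB, GAPDH, POLR2A; bidirectional fit versus DMSO baseline.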

[18] = read-out: Nuclear factor erythroid 2-related factor 2 (Homo sapiens) (UniProt Q16236); test: LTEA_HepaRG_NFE2L2: Life Technologies and Expression Analysis (LTEA) Assay for Nuclear factor erythroid 2-related factor 2 (NFE2L2) Transcription Factor using HepaRG (AID 2283527)
In short: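 Differentiated human HepaRG cells, serum-free induction medium, exposed 48 h in duplicate to eight half-log concentrations up to 100 uM in 0.5% DMSO. NFE2L2 mRNA by Fluidigm TaqMan qRT-PCR, normalised to ACTB, GAPDH, POLR2A; bidirectional change versus DMSO.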

[19] = read-out: MicroRNA 122 (MIR122), gene 406906; test: LTEA_HepaRG_MIR122: Life Technologies and Expression Analysis (LTEA) Assay for MicroRNA 122 (MIR122) using HepaRG (AID 2283516); also: the transcript read is the microRNA miR-122
In short: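 Differentiated human HepaRG cells in serum-free induction medium exposed 48 h to 8 half-log concentrations from 100 uM in 0.5% DMSO, duplicate. MIR122 quantified by Fluidigm TaqMan qRT-PCR, normalised to ACTB, GAPDH, POLR2A; fold change fitted bidirectionally versus DMSO.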

Measured: AC50

Chain of Nuclear factor NF-kappa-B p105 subunit (Homo sapiens) (P19838 whole entry, looked up): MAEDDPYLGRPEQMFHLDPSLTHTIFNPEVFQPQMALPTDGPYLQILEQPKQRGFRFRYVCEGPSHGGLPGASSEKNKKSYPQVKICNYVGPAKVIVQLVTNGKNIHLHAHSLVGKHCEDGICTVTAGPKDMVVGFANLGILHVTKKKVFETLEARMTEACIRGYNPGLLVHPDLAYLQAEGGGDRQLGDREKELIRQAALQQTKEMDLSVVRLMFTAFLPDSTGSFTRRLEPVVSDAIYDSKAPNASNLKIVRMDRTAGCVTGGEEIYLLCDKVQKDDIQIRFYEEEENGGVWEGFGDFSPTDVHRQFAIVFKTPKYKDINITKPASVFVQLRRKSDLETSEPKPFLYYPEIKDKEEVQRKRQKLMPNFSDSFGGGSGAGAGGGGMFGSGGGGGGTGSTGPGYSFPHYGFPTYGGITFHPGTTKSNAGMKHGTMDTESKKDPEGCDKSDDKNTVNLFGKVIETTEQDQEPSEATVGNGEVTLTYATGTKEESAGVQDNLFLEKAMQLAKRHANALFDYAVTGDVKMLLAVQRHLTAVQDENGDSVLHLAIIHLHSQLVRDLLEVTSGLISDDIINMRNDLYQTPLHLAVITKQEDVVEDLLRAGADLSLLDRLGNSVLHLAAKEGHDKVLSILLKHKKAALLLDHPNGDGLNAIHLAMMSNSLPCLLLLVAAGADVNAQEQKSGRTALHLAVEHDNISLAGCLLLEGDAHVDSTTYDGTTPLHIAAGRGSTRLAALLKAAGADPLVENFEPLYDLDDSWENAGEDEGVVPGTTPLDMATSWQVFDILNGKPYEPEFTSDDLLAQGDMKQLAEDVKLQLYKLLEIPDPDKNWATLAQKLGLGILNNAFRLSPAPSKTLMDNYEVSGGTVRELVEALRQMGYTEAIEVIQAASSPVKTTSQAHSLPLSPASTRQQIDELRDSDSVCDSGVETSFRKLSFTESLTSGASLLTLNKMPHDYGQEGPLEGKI
Chain of Nuclear factor erythroid 2-related factor 2 (Homo sapiens) (Q16236 whole entry, looked up): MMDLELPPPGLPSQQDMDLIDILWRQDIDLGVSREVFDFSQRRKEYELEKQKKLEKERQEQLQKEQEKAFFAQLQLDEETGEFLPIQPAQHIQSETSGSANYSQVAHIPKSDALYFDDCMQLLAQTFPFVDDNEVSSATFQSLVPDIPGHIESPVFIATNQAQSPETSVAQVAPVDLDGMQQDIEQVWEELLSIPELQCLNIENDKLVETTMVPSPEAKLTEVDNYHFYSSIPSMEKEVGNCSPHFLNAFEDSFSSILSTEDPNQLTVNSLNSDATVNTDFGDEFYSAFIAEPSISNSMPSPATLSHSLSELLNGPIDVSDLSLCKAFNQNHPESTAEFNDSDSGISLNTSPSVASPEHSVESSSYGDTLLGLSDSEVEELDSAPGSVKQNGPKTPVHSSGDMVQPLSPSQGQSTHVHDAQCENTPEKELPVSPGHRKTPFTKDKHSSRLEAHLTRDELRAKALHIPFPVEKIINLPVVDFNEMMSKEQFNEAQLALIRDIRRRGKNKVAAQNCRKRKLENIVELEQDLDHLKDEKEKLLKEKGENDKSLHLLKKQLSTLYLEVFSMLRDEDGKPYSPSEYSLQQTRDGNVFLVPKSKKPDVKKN

COCCOCCOC
active: [1] 0.683 µM | [6] 0.582 µM | [7] 0.983 µM | [8] 1.21 µM | MYC, MYC (gene 4609) 0.966 µM | [12] 2.8 µM | [13] 9.92 µM | [14] 0.243 µM | [17] 315 nM | [18] 9.92 µM
inactive: [2] | [3] | [4] | [5] | [9] | [10] | [11] | [15] | [16]

Nc1ccc2c(c1)C(=O)c1ccccc1C2=O
active: [1] 13.2 µM | [5] 9.08 µM | [7] 8.27 µM | [8] 2.09 µM | MYC, MYC (gene 4609) 12.3 µM | [11] 15.5 µM | [15] 7.06 µM | [16] 13.2 µM | [18] 27.8 µM
inactive: [2] | [3] | [4] | [6] | [9] | [10] | [12] | [14]

CC(C)(C)c1cc(O)c(C(C)(C)C)cc1O
inactive: [4] | [6] | [8] | MYC, MYC (gene 4609) | [12] | [13] | [16] | [18]
active: [1] 50 µM | [2] 75.7 µM | [3] 77.6 µM | [5] 77.4 µM | [7] 79.7 µM | [9] 93.6 µM | [10] 50 µM | [11] 32.5 µM | [14] 87.6 µM | [15] 76.8 µM

CCNc1cccc(C)c1
not listed: [17] | [19]
inactive: all other assays above

CCCCOC(=O)CCCCCCCCC(=O)OCCCC
not listed: [19]
inactive: all other assays above

COc1cc(-c2nc(NC(=O)c3cc4cc(C)cc(C)c4n3CC(=O)O)sc2CCC2CCCCC2)c(OC)cc1Cl
inactive: [4] | [10] | [18]
active: [2] 4.98 µM | [3] 26.5 µM | [5] 11.4 µM | [6] 10.7 µM | [7] 6.41 µM | [8] 10.5 µM | [19] 6.1 µM | [9] 3.51 µM | MYC, MYC (gene 4609) 19.8 µM | [11] 11.9 µM | [12] 19.4 µM | [13] 8.71 µM | [14] 16.8 µM | [15] 7.07 µM | [16] 24.4 µM

Cc1ccc(Cl)cc1
not listed: [12] | [14] | [18] | [19]
inactive: all other assays above

CN1CCCC1=O
not listed: [12] | [19]
inactive: all other assays above

O=C(O)Cc1ccccc1Nc1c(Cl)cccc1Cl
not listed: [12] | [18] | [19]
inactive: all other assays above

Cc1ccc(C(C)C)c(O)c1
not listed: [18] | [19]
inactive: all other assays above

CCCCCCCCCCO
not listed: [1] | [17]
inactive: all other assays above

C=CCc1ccc(O)c(OC)c1
not listed: [12] | [18] | [19]
inactive: all other assays above

Cc1cc(=O)[nH]c(=S)[nH]1
not listed: [1] | [18]
inactive: all other assays above

CNC(=O)[C@H]1O[C@@H](n2cnc3c(NCc4cc(Cl)ccc4OCc4cc(C)no4)ncnc32)[C@H](O)[C@@H]1N
not listed: [1] | [17] | [18]
inactive: all other assays above

C1CCC(SSC2CCCCC2)CC1
not listed: [1]
inactive: all other assays above
